The values that follow come from PubChem BioAssay (NCATS).

Structures are written as SMILES. Records with an inconclusive call do not appear. A call without a number means that no potency is given here. Activity calls are given as the source filed them. Calls come from the whole dose curve; as a rule, active = well fitted cell-killing curve with a large enough effect; inconclusive = small, poorly fitted or top-dose-only effect, or effect the other way; inactive = no such curve, though single readings can be large or run the other way.
Potency is the fitted concentration of half-maximal effect.

The nature of this assay: Quantitative High-Throughput drug screen in 47 multiple myeloma cell lines against the NCATS MIPE library collection: XG6_PLB cell viability assay (AID 1919865). Note: nearly all actives have a fitted effect of over 40% in size. To be noted: XG6 myeloma viability, CellTiter-Glo ATP luminescence, 48 h; series mostly up to 45.8 µM. The text has this:
PI: Beverly A. Mock Ph.D.
Laboratory of Cancer Biology and Genetics,
Center for Cancer Research, National Cancer Institute,
National Institute of Health, Bethesda, Maryland
Drug resistance and disease progression are common in multiple myeloma (MM) patients, underscoring the need for new therapeutic combinations. […] We hypothesized that effective combinations would reduce MYC expression and enhance p16 activity. […] These preclinical data identify potentially useful drug combinations for evaluation in drug-resistant MM and reveal potential mechanisms of combined drug sensitivity.
Described herein is the primary MIPE qHTS used to cherrypick compounds. Validated compounds were then further tested for potential synergistic activiy.
[1] Peat TJ, Gaikwad SM, Dubois W, Gyabaah-Kessie N, Zhang S, Gorjifard S, Phyo Z, Andres M, Hughitt VK, Simpson RM, Miller MA, Girvin AT, Taylor A, Williams D, D'Antonio N, Zhang Y, Rajagopalan A, Flietner E, Wilson K, Zhang X, Shinn P, Klumpp-Thomas C, McKnight C, Itkin Z, Chen L, Kazandijian D, Zhang J, Michalowski AM, Simmons JK, Keats J, Thomas CJ, Mock BA. Drug combinations identified by high-throughput screening promote cell cycle transition and upregulate Smad pathways in myeloma. Cancer Lett. 2023 Aug 1;568:216284. doi: 10.1016/j.canlet.2023.216284. Epub 2023 Jun 24. PMID: 37356470; PMCID: PMC10408729.
SEQUENCE No. (e.g., 1, 2, 3, etc.); […] (e.g., Cells, Incubation, Reagent, etc.); VALUE and DESCRIPTION.
1; Cells; 5 uL; white, solid bottom 1536-well Greiner assay plate.
2; Compounds; 23 nL; Kalypsis pin tool (Wako USA) equipped with a 1536-well pin head to transfer to the assay plates.
3; Incubation; 48 hours; 37C incubation.
4; Reagent;5uL; CellTiter Glo (Promega).
5; Detector; 425V; Luminescence; Viewlux PerkinElmer.
NOTES (numbers refer to Sequence numbers above)
1. The cell-based screening methods employed in this study were like those previously published. Briefly, the corresponding myeloma cell lines were screened in 1,536-well plates with 500 cells, 5-uL per well for inhibition of cell viability (assessed by measuring ATP levels with CellTiterGlo).
2. NCATS MIPE 4.0 library of approved and investigational drugs were added using the Kalypsis pin tool. Wells treated with DMSO only for 100% viability and media only for 0% viability were used as controls.
3. The assay plates were covered and incubated for 48 hours in a 37C, 5% CO2 incubator with controlled humidity.
4. After 48 hours, CellTilter-GloTM luminescent substrate mix (Promega) reagent was added to the assay plate and plates we incubated for 5 min at room temperature.
5. Signal was measured as median relative luminescence units on a ViewLux (PerkinElmer) multiplate reader.
[1] Heske CM, Davis MI, Baumgart JT, Wilson K, Gormally MV, Chen L, Zhang X, Ceribelli M, Duveau DY, Guha R, Ferrer M, Arnaldez FI, Ji J, Tran HL, Zhang Y, Mendoza A, Helman LJ, Thomas CJ. Matrix Screen Identifies Synergistic Combination of PARP Inhibitors and Nicotinamide Phosphoribosyltransferase (NAMPT) Inhibitors in Ewing Sarcoma. Clin Cancer Res. 2017 Dec 1;23(23):7301-7311. doi: 10.1158/1078-0432.CCR-17-1121. Epub 2017 Sep 12. PMID: 28899971; PMCID: PMC6636827.
(Cellular ATP, detected with luciferase, serves as a proxy for viable cell number.)
Turning to `NC(=O)Cc1cccc(C(=O)c2ccccc2)c1N`, the Potency entry was “inactive”. With `COc1ccc2cc([C@H](C)C(=O)O)ccc2c1`, the Potency result is “inactive”. As for `CCOC(=O)C1=C(O)C(=O)N(Cc2ccccc2)C1`, the Potency result is “inactive”. Consider `COC(=O)N[C@H](C(=O)N[C@@H](Cc1ccccc1)[C@@H](O)CN(Cc1ccc(-c2ccccn2)cc1)NC(=O)[C@@H](NC(=O)OC)C(C)(C)C)C(C)(C)C`, for which the Potency result is “inactive”.

Take `Cc1ccc(C)c(OCCCC(C)(C)C(=O)O)c1`: the Potency was 9.35 µM (active).

In the case of `Cc1ccc(Nc2nccc(N(C)c3ccc4c(C)n(C)nc4c3)n2)cc1S(N)(=O)=O`, the Potency is 11.8 µM (active). For the compound `CN1CCC(=C2c3ccccc3CCc3sccc32)CC1`, the Potency entry was “inactive”.

As to `COCCCN1CCC(NC(=O)c2cc(Cl)c(N)c3c2OCC3)CC1`, the Potency is 5.9 µM (active). Regarding `CC1=C(C)C(=O)C(C(CCCCCC(=O)O)c2ccccc2)=C(C)C1=O` (stereo not given), the Potency entry was “inactive”. On to `CCCCCCCCOc1ccccc1C(=O)Nc1ccc(C(=O)OCC[N+](C)(CC)CC)cc1`, for which the Potency is 16.6 µM (active). With `COC(=O)C1=C(C)NC(C)=C(C(=O)OC(C)C)C1c1cccc2nonc12` (stereo not given), the Potency was 5.9 µM (active). Take `Clc1ccc(C(Cn2ccnc2)OCc2ccsc2Cl)c(Cl)c1` (stereo not given): the Potency is 20.9 µM (active). As to `O=C(O)c1cccc(-c2noc(-c3ccccc3F)n2)c1`, the Potency entry was “inactive”. As for `CN(c1nccc(=O)[nH]1)C1CCN(c2nc3ccccc3n2Cc2ccc(F)cc2)CC1`, the Potency was 18.7 µM (active). With `Nc1ccn([C@@H]2O[C@H](CO)[C@@H](O)C2O)c(=O)n1` (stereo not given in full), the Potency result is “inactive”. Take `C=C(c1ccc(C(=O)O)cc1)c1cc2c(cc1C)C(C)(C)CCC2(C)C`: the Potency result was “inactive”. Regarding `O=C(O)CCNC(=O)c1ccc(N=Nc2ccc(O)c(C(=O)O)c2)cc1`, the Potency entry was “inactive”.

Take `CC1(C)CCC(C)(C)c2cc(NC(=O)c3ccc(C(=O)O)cc3)ccc21`: the Potency is 5.26 µM (active). Regarding `CC(C)Oc1ccc2c(=O)c(-c3ccccc3)coc2c1`, the Potency entry was “inactive”. For the compound `CCN(CCO)CCCC(C)Nc1ccnc2cc(Cl)ccc12` (stereo not given), the Potency entry is “inactive”.

For the compound `C[C@@H](c1ncncc1F)[C@](O)(Cn1cncn1)c1ccc(F)cc1F`, the Potency is 5.26 µM (active). Consider `CC(C)c1nc(CN(C)C(=O)N[C@H](C(=O)N[C@@H](Cc2ccccc2)C[C@H](O)[C@H](Cc2ccccc2)NC(=O)OCc2cncs2)C(C)C)cs1`, for which the Potency entry was “inactive”. As to `Nc1nc(Cl)nc2c1ncn2[C@H]1C[C@H](O)[C@@H](CO)O1`, the Potency is 0.935 µM (active). With `Cc1cc(=O)oc2cc(O)ccc12` the entry was “inactive”; with `CCC(C)(Oc1ccc(C2(c3ccc(OC(C)(CC)C(=O)O)cc3)CCCCC2)cc1)C(=O)O` (stereo not given), “inactive”. Regarding `O=c1c(O)c(-c2cc(O)c(O)c(O)c2)oc2cc(O)cc(O)c12`, the Potency entry was “inactive”.

Consider `CC1(C)C(=O)N(CCN2CCC(C(=O)c3ccc(F)cc3)CC2)c2ccccc21`, for which the Potency was 4.69 µM (active). Under `CCN(CC)CCOc1ccc(Nc2ncc3cc(-c4c(Cl)cccc4Cl)c(=O)n(C)c3n2)cc1` stands 0.0296 µM (active); under `O=c1oc2cc(O)ccc2s1`, “inactive”; under `Clc1ccc2c(N3CCN(CCCN4CCN(c5ccnc6cc(Cl)ccc56)CC4)CC3)ccnc2c1`, “inactive”.

With `CCC[C@@H]1C[C@@H](C(=O)N[C@@H]([C@H]2O[C@H](SC)[C@H](O)[C@@H](O)[C@H]2O)[C@@H](C)O)N(C)C1`, the Potency entry is “inactive”. With `Cc1cc(=O)c2c(O)c3c(O)cc(=O)c4c3c3c(cc(O)c1c23)C(C)(C)C=4O` the figure was 0.743 µM (active); with `N=C(N)c1ccc2cc(OC(=O)c3ccc(N=C(N)N)cc3)ccc2c1`, “inactive”; with `CN1C(C(=O)Nc2ccccn2)=C(O)c2sccc2S1(=O)=O`, “inactive”. In the case of `C[C@]12CCC(=O)C=C1CC[C@@H]1[C@H]2[C@@H](O)C[C@@]2(C)[C@H]1CC[C@]2(O)C(=O)CO`, the Potency was 18.7 µM (active). For the compound `CN(C)C(=O)COC(=O)Cc1ccc(OC(=O)c2ccc(N=C(N)N)cc2)cc1`, the Potency was 5.26 µM (active). Take `Cc1cc(Cl)ccc1OCCCC(=O)NO`: the Potency is 1.05 µM (active). For `C[C@@H](N)C1CCC(C(=O)Nc2ccncc2)CC1` (stereo not given in full), the Potency was 5.9 µM (active). For `Nc1cc(C(Cl)=C(Cl)Cl)c(S(N)(=O)=O)cc1S(N)(=O)=O`, the Potency is 11.8 µM (active). Consider `N[C@@H](Cc1cc(I)c(Oc2cc(I)c(O)c(I)c2)c(I)c1)C(=O)O`, for which the Potency result was “inactive”.
